Experiment [1] in a line: qHTS of pediatric cancer cell lines to identify multiple opportunities for drug repurposing: Primary screen for A673 cells (AID 1347092). Note: nearly all actives have a fitted effect of over 45% in size. The settings on record: A673 Ewing sarcoma viability, CellTiter-Glo ATP luminescence, 48 h; series mostly up to 46 µM. The method, boiled down:
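A673 cells (500-1,000 cells/well) were treated 48 hours at 37 degrees C with compounds at 11-point (0.78 nM to 46 µM) or 8-point (0.59 nM to 46 µM) dilutions. Viability read by CellTiter-Glo luminescence; concentration-response curves fitted.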
A general note: Quantitative high-throughput screening tests each substance at several concentrations.

Experiment [2] can be described thus: qHTS of pediatric cancer cell lines to identify multiple opportunities for drug repurposing: Primary screen for BT-37 cells (AID 1347094). The settings on record: BT-37 viability, CellTiter-Glo luminescence, 48 h; series mostly up to 57.3 µM. The method, boiled down:
(§1)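 Luminescence from CellTiter-Glo served as readout of metabolically active cells after 48 h compound exposure. Titrations: MIPE 11-point, from 0.78 nM; NPC 8-point, from 0.59 nM (final). Concentration-response curves came straight from the primary screen.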

Experiment [3] in a line: qHTS of pediatric cancer cell lines to identify multiple opportunities for drug repurposing: Primary screen for NB-EBc1 cells (AID 1347095). The settings on record: NB-EBc1 neuroblastoma viability, CellTiter-Glo luminescence, 48 h; series mostly up to 46 µM. The method, boiled down:
as §1

Experiment [4] is described as follows: qHTS of pediatric cancer cell lines to identify multiple opportunities for drug repurposing: Primary screen for U-2 OS cells (AID 1347096). Note: nearly all actives have a fitted effect of over 50% in size. The settings on record: U-2 OS viability, CellTiter-Glo luminescence, 48 h; series mostly up to 46 µM. The method, boiled down: (§2)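 Cells (500-1,000/well) in growth media were settled 5 h at 37 degrees C, then given compounds for 48 h. Viability was read as CellTiter-Glo luminescence. Primary runs used MIPE at 11 points (0.78 nM-46 µM) and NPC at 8 points (0.59 nM-46 µM); follow-ups used 11 points.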

The nature of experiment [5]: qHTS of pediatric cancer cell lines to identify multiple opportunities for drug repurposing: Primary screen for Saos-2 cells (AID 1347097). Note: nearly all actives have a fitted effect of over 40% in size. The conditions noted are these: Saos-2 viability, CellTiter-Glo ATP luminescence, 48 h; series mostly up to 46 µM. In outline:
as §1

A short description of experiment [6]: qHTS of pediatric cancer cell lines to identify multiple opportunities for drug repurposing: Primary screen for SK-N-SH cells (AID 1347098). Note: nearly all actives have a fitted effect of over 65% in size. The settings on record: SK-N-SH viability, CellTiter-Glo luminescence, 48 h; series mostly up to 57 µM. The method, boiled down: (§3)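 Cells (500-1,000/well) rested 5 h, then received compounds for 48 h; metabolically active cells were measured by CellTiter-Glo luminescence. Final concentrations spanned up to 46 µM (MIPE, 11-point) or 0.59 nM-46 µM (NPC, 8-point) in primary screens, 11-point in follow-ups.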

Experiment [7] is described as follows: qHTS of pediatric cancer cell lines to identify multiple opportunities for drug repurposing: Primary screen for NB1643 cells (AID 1347099). Note: nearly all actives have a fitted effect of over 50% in size. The conditions noted are these: NB1643 neuroblastoma viability, CellTiter-Glo luminescence, 48 h; series mostly up to 46 µM. The method, boiled down: as §1
Experiment [8] in a line: qHTS of pediatric cancer cell lines to identify multiple opportunities for drug repurposing: Primary screen for LAN-5 cells (AID 1347100). The settings on record: LAN-5 neuroblastoma viability, CellTiter-Glo luminescence, 48 h; series mostly up to 46 µM. In outline:
as §2

Experiment [9] is described as follows: qHTS of pediatric cancer cell lines to identify multiple opportunities for drug repurposing: Primary screen for BT-12 cells (AID 1347101). Note: nearly all actives have a fitted effect of over 25% in size. The conditions noted are these: BT-12 viability, CellTiter-Glo luminescence, 48 h; series mostly up to 57.3 µM. In outline:
as §3

Experiment [10] can be described thus: qHTS of pediatric cancer cell lines to identify multiple opportunities for drug repurposing: Primary screen for SK-N-MC cells (AID 1347093). The settings on record: SK-N-MC viability, CellTiter-Glo luminescence, 48 h; series mostly up to 46 µM. In outline:
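Metabolically active cells were quantified by ATP-dependent luminescence (CellTiter-Glo, 15 min at room temperature) following 48 h treatment. Cells had been plated at 500-1,000 per well and settled for 5 h beforehand.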

Values joined by “and” are separate entries in the source; they are usually repeats but may differ in a detail not shown here. Equal values may be shown once. Inconclusive results are not listed. Active and inactive are the calls of the source. Calls come from the whole dose curve; as a rule, active = well fitted curve in the direction sought with a large enough effect; inconclusive = small, poorly fitted or top-dose-only effect, or another doubt; inactive = no such curve, though single readings can be large; an effect the other way counts as inactive or inconclusive.
Potency is the fitted concentration of half-maximal effect.

`CCOc1cc(N)c(Cl)cc1C(=O)NCC1CN(Cc2ccc(F)cc2)CCO1` (stereo unspecified): the Potency entry in experiment [1], in experiment [2], in experiment [3], in experiment [4], in [5] and in experiment [6] was “inactive” each time. Further, the Potency entry in experiment [7], in experiment [8] and in [9] was “inactive” each time.
With `CO[C@@H]1[C@@H](OC(N)=O)[C@@H](O)[C@H](Oc2ccc3c(O)c(NC(=O)c4ccc(O)c(CC=C(C)C)c4)c(=O)oc3c2C)OC1(C)C`, the Potency entry in experiment [1], in experiment [10], in experiment [2], in experiment [4], in experiment [5] and in experiment [6] was “inactive” in each case. Moreover, the Potency result in experiment [7] was “inactive”.
Take `NC(=O)c1ccc2[nH]ccc2c1`: the Potency entry in experiment [1], in [10], in [2], in experiment [3], in experiment [4] and in experiment [6] was “inactive” throughout. Besides, the Potency entry in experiment [7] and in [8] was “inactive” each time.
Take `CC(=O)CC(c1ccccc1)c1c(O)c2ccccc2oc1=O` (stereo unspecified): the Potency result in experiment [1], in experiment [2], in [3], in experiment [4], in experiment [5] and in experiment [6] was “inactive” in each case. The Potency result in [7] and in experiment [8] was “inactive” each time.
For the compound `COC(=O)Nc1nc2ccc(C(=O)c3ccccc3)cc2[nH]1`, the Potency was 106 nM (active) and 935 nM (active) in experiment [1]; 53.1 nM (active) and 332 nM (active) in [10]; 347 nM (active) and 2.43 µM (active) in [2]; 0.188 µM (active) in experiment [3]; 66.8 nM (active) and 662 nM (active) in experiment [5]; 8.57 µM (active) in experiment [6]. Moreover, the Potency is 469 nM (active) in [8]; 347 nM (active) and 2.43 µM (active) in [9].
Regarding `CN(CCOc1ccc(CC2SC(=O)NC2=O)cc1)c1ccccn1` (stereo unspecified), the Potency result in experiment [1], in [2], in experiment [3], in experiment [4], in experiment [5] and in experiment [6] was “inactive” in each case. Further, the Potency result in [7] and in [8] was “inactive” each time.
In the case of `O=C(NCC1CN(c2ccc(N3CCOCC3=O)cc2)C(=O)O1)c1ccc(Cl)s1` (stereo unspecified), the Potency result in [1], in experiment [2], in experiment [3], in experiment [4], in [5] and in experiment [6] was “inactive” in each case. The Potency entry in experiment [7] and in [8] was “inactive” in each case.
In the case of `COc1cccc(N(C)C(=S)Oc2ccc3c(c2)CCCC3)n1`, the Potency result in experiment [1], in experiment [2], in experiment [3], in experiment [4], in experiment [5] and in experiment [6] was “inactive” in each case. Also, the Potency result in experiment [7] and in experiment [8] was “inactive” in each case.
As to `Nc1[nH]c(=O)ncc1F`, the Potency entry in [1], in [10], in experiment [4], in [5], in experiment [6] and in experiment [7] was “inactive” throughout. The Potency result in experiment [9] is “inactive”.
Regarding `Cn1nnc2c(C(N)=O)ncn2c1=O`, the Potency entry in experiment [1], in [10], in experiment [2], in experiment [4], in [5] and in [6] was “inactive” throughout. Moreover, the Potency result in experiment [7] and in experiment [8] was “inactive” throughout.
Consider `O=C(O)c1cccnc1`, for which the Potency result in [1], in experiment [2], in experiment [3], in [4], in [5] and in experiment [6] was “inactive” each time. Besides, the Potency entry in [7] was “inactive”.
Turning to `COc1ccc2cc3[n+](cc2c1OC)CCc1cc2c(cc1-3)OCO2`, the Potency in experiment [1] was 2.11 µM (active) and 2.35 µM (active); in experiment [10], 8.41 µM (active) and 18.7 µM (active); in experiment [7], 15 µM (active) and 18.7 µM (active); in experiment [8] it was 10.6 µM (active) and 16.6 µM (active); in [9], 3.09 µM (active) and 4.32 µM (active). In addition, the Potency entry in experiment [4] and in [6] was “inactive” in each case.
As to `CCCN[C@H]1CCc2nc(N)sc2C1`, the Potency result in experiment [1], in [2], in experiment [3], in experiment [4], in experiment [5] and in experiment [6] was “inactive” in each case. In addition, the Potency result in experiment [7], in experiment [8] and in experiment [9] was “inactive” throughout.
In the case of `COc1cc2nc(N3CCCN(C)CC3)nc(NC3CCN(Cc4ccccc4)CC3)c2cc1OC`, the Potency was 3.72 µM (active) in experiment [1]; 6.62 µM (active) in experiment [10]; 13.7 µM (active) in [2]; 23.5 µM (active) in experiment [3]; 7.43 µM (active) in [5]; 9.61 µM (active) in experiment [6]. In addition, the Potency is 9.35 µM (active) in experiment [7] and 10.9 µM (active) in [9].
Take `Nc1nc(F)nc2c1ncn2[C@@H]1O[C@H](CO)[C@@H](O)[C@@H]1O`: the Potency in experiment [1] is 0.743 µM (active); in experiment [10] it was 33.5 nM (active) and 332 nM (active); in [2], 0.863 µM (active); in experiment [3], 841 nM (active) and 1.05 µM (active); in [5], 150 nM (active) and 935 nM (active); in experiment [7], 0.372 µM (active). For the same compound, the Potency is 11.9 µM (active) and 469 nM (active) in experiment [8]; 1.53 µM (active) in experiment [9].
Regarding `NC(=O)c1cccnc1`, the Potency result in experiment [1], in experiment [10], in experiment [2], in [3], in experiment [4] and in experiment [6] was “inactive” each time. The Potency entry in experiment [7] and in [8] was “inactive” in each case.
As to `O=S(=O)(c1cccc2cnccc12)N1CCCNCC1`, in [1], the Potency was 18.7 µM (active). The Potency entry in [10], in [2], in experiment [3], in experiment [4], in [7] and in experiment [8] was “inactive” each time. Further, the Potency result in experiment [9] was “inactive”.
As to `COc1cc(NCc2ccc3nc(N)nc(N)c3c2C)cc(OC)c1OC`, the Potency in experiment [1] was 3.72 µM (active) and 168 nM (active); in [10] it was 332 nM (active) and 11.9 nM (active); in experiment [2], 1.53 µM (active) and 69.2 nM (active); in experiment [3], 3.72 µM (active); in experiment [4], 3.72 µM (active); in experiment [5], 11.8 µM (active). Further, the Potency in experiment [7] is 14.8 µM (active); in [9], 2.17 µM (active) and 55 nM (active).
Turning to `S=P(N1CC1)(N1CC1)N1CC1`, the Potency in experiment [1] is 23.5 µM (active); in experiment [10], 3.72 µM (active); in experiment [3] it was 1.05 µM (active); in [7] it was 0.0935 µM (active). Further, the Potency entry in [4] and in experiment [6] was “inactive” throughout.
In the case of `CC(C)OC(=O)OCOP(=O)(CO[C@H](C)Cn1cnc2c(N)ncnc21)OCOC(=O)OC(C)C`, the Potency entry in experiment [1], in experiment [2], in experiment [3], in experiment [4], in experiment [5] and in [7] was “inactive” each time. In experiment [8], the Potency result was “inactive”. The Potency in experiment [10] is 11.8 µM (active) and 15 µM (active).

The values above are taken from PubChem BioAssay (NCATS).
